This note sets out measurements from PubChem BioAssay (NCI).

About 83,000 compounds went through this panel and 20% of them were active in at least one assay; those are over-represented in the sample as a whole.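 Results are percent growth after 48 hours of single-concentration exposure. 100 means growth as in untreated cells, lower positive values show inhibition; negative values down to -100 show cell death.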 Unmarked numbers belong to inactive results. Calls of active or inactive are those of the source.

For the test, the system named is COLO 205 colon. The test can be described thus: NCI-60 one-dose screen, 48 h (100 = growth as untreated, 0 = no growth, -100 = all killed). To be noted: 10 µM. As to the method: Cells are grown in 96 well plates and exposed to the test compound for 48 hours. Compounds are tested at a single concentration, which is 10^-5 M for most compounds. The reported endpoint is percent growth (GI% or GIPRCNT), where numbers from 0 - 100% represent growth inhibition, and numbers from -100% - 0 represent cell death. For example, a value of 40 represents 60% growth inhibition. A value of 0 means no net growth occurred over the course of the experiment. A value of -40 indicates 40% of cells at the beginning of the experiment died by the end of the experiment. A value of -100 means all cells are dead at the end of the experiment.
NCI-60 Human Tumor Cell Lines Screen was performed using the standard one-dose NCI protocol, which is described in more detail at https://dtp.cancer.gov/discovery_development/nci-60/default.htm.
Compounds with GIPRCNT values below 10 were considered active. Activity score was based on GIPRCNT using the following formula: […]
Score is 0 for GIPRCNT values of 100 or above, 50 for GIPRCNT values of 0, and 100 for GIPRCNT values of -100.
Consider `O=C1NC(=O)C(CN2C(=O)C3(c4ccccc42)[C@H](Cl)C(=O)N3c2ccccc2)C(=O)N1` (stereo not given in full), for which the growth is 102%. To `O=C(O)C1[O][Sb][O]C1C(=O)O` (stereo not given) belongs 109%. Turning to `O=c1cc[nH]c(=O)o1`, the growth was 104%. As to `NC(Cc1ccc(O)cc1)C(=O)N/N=C/c1ccc(N(CCCl)CCCl)cc1` (stereo not given), the growth was 112%. With `N#[N+]c1cnc([O-])[nH]c1=O`, the growth was 94.2%. On to `NC(=O)OCC(CO)(c1ccccc1)c1ccccc1`, for which the growth is 105%. Consider `CNC(=O)Oc1cccc(N(C)C)c1`, for which the growth is 108%. Turning to `O=C1c2ccccc2C(=O)N1[N+](=O)[O-]`, the growth is 116%. Take `COC[CH2][Hg][C]#[C][Hg][CH2]COC`: the growth was 100%. Under `FC(F)=C(F)c1ccccc1` stands 104%; under `Nc1c(Br)cc([N+](=O)[O-])cc1[N+](=O)[O-]`, 116%. Turning to `CO[C@@H](c1ccccc1Cl)[C@H](C)OC(N)=O`, the growth is 101%. `C/C1=C/C(=O)O[C@@H]2C[C@@H](CC[C@H](C)/C=C\C=C\CC1)O[C@@](OCCc1ccccc1)([C@@H]1CSC(=O)N1)C2`: the growth is 5.64% (active). `CCN1CC2(CN(CC)C1=S)C(=O)NC(=O)NC2=O`: the growth is 115%. `CC(=O)O[C@H]1CC[C@H]2[C@@H]3CC[C@H]4CC=C(C)C[C@]4(C)[C@H]3CC[C@]12C`: the growth was 110%. Regarding `O=C(CCc1ccco1)NC1CCN(CC2(c3ccc(Cl)cc3)CCC2)CC1`, the growth is -30% (active). Turning to `CC(C)CCC1(CCO)C(=O)NC(=S)NC1=O`, the growth was 107%. Turning to `Oc1ccc2c3c1O[C@H]1c4[nH]c5ccccc5c4C[C@@]4(O)C(C2)N(CC2CC2)CC[C@]314`, the growth was 96.9%.

Consider `CCOC(=O)c1cnc(SCc2ccc(Cl)c(Cl)c2)nc1N1CC1`, for which the growth was 67.8%. Take `Oc1c(Br)cc(Br)cc1Br.[Cu+2]`: the growth is 108%.

In the case of `OB([O][Hg][c]1ccccc1)[O][Hg][c]1ccccc1`, the growth is -100% (active). Regarding `Nc1cccc(CC(=O)Nc2ccc(S(=O)(=O)F)cc2)c1`, the growth was 95.8%.

In the case of `CC(C)N=C(NC(C)C)N1CC1`, the growth was 113%.

In the case of `CCC(CO)NC1CCCCC1` (stereo not given), the growth is 43.2%.

For `O=C1NC(=O)C(O)(C2(O)C(=O)NC(=O)NC2=O)C(=O)N1`, the growth was 79.9%.

As to `CC1(C)N=C(N)N=C(N)N1c1ccc(OCCCCOc2ccc(S(=O)(=O)F)cc2)c(Cl)c1`, the growth is 20.4%. Consider `CCC(CC)(c1ccccc1)C(OC(N)=O)c1ccccc1` (stereo not given), for which the growth is 86.7%. Turning to `COc1cc(NCCCCCN=C(N)N)c2ncccc2c1`, the growth was 54.9%. As for `Fc1ccc(C2=NN(c3ccccc3)C(c3sc(N(CCCl)CCCl)nc3Cl)C2)cc1` (stereo not given), the growth is 88.6%.

On to `O=C(CCl)NCNC(=O)CCl`, for which the growth is 109%. With `CC(C)(O)/C=C/C(=O)[C@](C)(O)[C@H]1[C@H](O)C[C@@]2(C)[C@@H]3CC=C4[C@@H](C=C(O)C(=O)C4(C)C)[C@]3(C)C(=O)C[C@]12C`, the growth was -52.3% (active).

Turning to `C=CCC1(CC)C(=O)NC(=S)NC1=O`, the growth was 97.3%. In the case of `Cc1ccc(C[As+](c2ccccc2)(c2ccccc2)c2ccccc2)cc1`, the growth is -55.7% (active). To `ClCCN(CCCl)c1ccc(/C=C\c2ccnc3ccccc23)cc1` belongs 88.8%; to `C=CC(=O)NC(O)C(Cl)(Cl)Cl` (stereo not given), 111%. As to `O=CN1N=C(c2ccccc2)CC1c1sc(N(CCCl)CCCl)nc1Cl` (stereo not given), the growth was 95.5%. On to `Cc1nnc([S-])s1.[Au+].c1ccc([PH+](c2ccccc2)c2ccccc2)cc1`, for which the growth is -31.7% (active). `O=C1C=CC(=O)C2C1C1(Cl)C(Cl)=C(Cl)C2(Cl)C1(Cl)Cl` (stereo not given): the growth is 74.7%. With `CC(=O)[O][Hg][c]1ccccc1`, the growth was -98.5% (active). `O=c1[nH]c2cc(Cl)ccc2n1C1CCN(CCCC(c2ccc(F)cc2)c2ccc(F)cc2)CC1`: the growth is -88.3% (active).
